The supplement of paper PMC10849652
About 7,900 targets were measured; listed, in parts, are those with a hit and a random draw of the rest. About 0.6% of all pairs of compound and target were hits.

Experiments:
Assay in all cases: log2 fold change, soluble protein after heating vs DMSO (PISA); higher = thermal stabilisation; K562 cells, 10 uM, 30 min; active = over 0.2 and 3.5 SD of the protein, either way, in both replicates (recomputed)
dasatinib = compound: Cc1nc(Nc2ncc(C(=O)Nc3c(C)cccc3Cl)s2)cc(N2CCN(CCO)CC2)n1 [dasatinib]
In short: (§1)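 K562 cells (2×10^6 cells/mL) were treated with 10 μM compound for 30 min, and aliquots were heated for 3 min over 48°C-58°C. Pooled aliquots were extracted in PBS with 0.5% NP-40 at 4°C, and the supernatant after 21,000xg for 90 min was measured by TMTpro 16plex LC-MS/MS with channel sums equalised. Reported thermal stability, relative to control samples and from duplicates, is a log2 fold change.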

[1] = compound: Cn1cc(-c2ccc3c(c2)CCN3C(=O)Cc2cccc(C(F)(F)F)c2)c2c(N)ncnc21
In short: as §1

tipifarnib = compound: Cn1cncc1[C@@](N)(c1ccc(Cl)cc1)c1ccc2c(c1)c(-c1cccc(Cl)c1)cc(=O)n2C [tipifarnib]
In short: as §1

mubritinib = compound: FC(F)(F)c1ccc(/C=C/c2nc(COc3ccc(CCCCn4ccnn4)cc3)co2)cc1 [mubritinib]
In short: as §1

[2] = compound: NC(=O)Nc1cc(-c2cccc(F)c2)sc1C(=O)N[C@H]1CCCNC1
In short: as §1

[3] = compound: NC1(c2ccc(-c3nc4ccn5c(=O)[nH]nc5c4cc3-c3ccccc3)cc2)CCC1
In short: as §1

entinostat = compound: Nc1ccccc1NC(=O)c1ccc(CNC(=O)OCc2cccnc2)cc1 [entinostat]
In short: as §1

silmitasertib = compound: O=C(O)c1ccc2c(c1)nc(Nc1cccc(Cl)c1)c1ccncc12 [silmitasertib]
In short: as §1

[4] = compound: Cc1cccc(CC(=O)N2CCc3c2ccc(-c2cn(C)c4ncnc(N)c24)c3F)n1
In short: as §1

[5] = compound: Cn1cc(-c2ccc3nnc(C(F)(F)c4ccc5ncccc5c4)n3n2)cn1
In short: as §1

vorinostat = compound: O=C(CCCCCCC(=O)Nc1ccccc1)NO [vorinostat]
In short: as §1

nilotinib = compound: Cc1cn(-c2cc(NC(=O)c3ccc(C)c(Nc4nccc(-c5cccnc5)n4)c3)cc(C(F)(F)F)c2)cn1 [nilotinib]
In short: as §1

[6] = compound: Cc1nc(Nc2n[nH]c3c2CN(C(=O)N[C@H](CN(C)C)c2ccccc2)C3(C)C)c2sccc2n1
In short: as §1

[7] = compound: Cc1ncc(-c2ccnc(Nc3ccc(S(C)(=O)=O)cc3)n2)n1C(C)C
In short: as §1

[8] = compound: NC(=O)c1cnc(N[C@@H]2CCCC[C@@H]2N)nc1Nc1cccc(-n2nccn2)c1
In short: as §1

[9] = compound: NCC(=O)Nc1ccc(-n2nc(C(F)(F)F)cc2-c2ccc3c(ccc4ccccc43)c2)cc1
In short: as §1

[10] = compound: O=C1NC(=O)C(c2cnc3ccccn23)=C1c1cn2c3c(cc(F)cc13)CN(C(=O)N1CCCCC1)CC2
In short: as §1

bafetinib = compound: Cc1ccc(NC(=O)c2ccc(CN3CC[C@H](N(C)C)C3)c(C(F)(F)F)c2)cc1Nc1nccc(-c2cncnc2)n1 [bafetinib]
In short: as §1

citarinostat = compound: O=C(CCCCCCNC(=O)c1cnc(N(c2ccccc2)c2ccccc2Cl)nc1)NO [citarinostat]
In short: as §1

[11] = compound: c1cc(OCCN2CCCCC2)cc(-c2n[nH]c3ccc(-c4nnc[nH]4)cc23)c1
In short: as §1

Measured: log2 fold change

LSR isoform 3 (UniProt Q86X29)
inactive: dasatinib -0.074 | [1] 0.026 | tipifarnib 0.101 | mubritinib 0.435 | [2] -0.531 | [3] -0.327 | entinostat -0.134 | silmitasertib 0.062

MAPK11 (UniProt Q15759)
inactive: [4] -0.116 | [5] -0.024 | vorinostat 0.033

LYN isoform 2 (UniProt P07948)
inactive: nilotinib -0.001 | [6] -0.418 | [7] -0.006 | [1] 0 | tipifarnib 0.075 | [2] 0.162 | [8] 0.014 | [9] -0.073 | entinostat -0.155 | [10] 0.082

LRFN1 (UniProt Q9P244)
Sequence of UniProt Q9P244 (Q9P244 whole entry, looked up): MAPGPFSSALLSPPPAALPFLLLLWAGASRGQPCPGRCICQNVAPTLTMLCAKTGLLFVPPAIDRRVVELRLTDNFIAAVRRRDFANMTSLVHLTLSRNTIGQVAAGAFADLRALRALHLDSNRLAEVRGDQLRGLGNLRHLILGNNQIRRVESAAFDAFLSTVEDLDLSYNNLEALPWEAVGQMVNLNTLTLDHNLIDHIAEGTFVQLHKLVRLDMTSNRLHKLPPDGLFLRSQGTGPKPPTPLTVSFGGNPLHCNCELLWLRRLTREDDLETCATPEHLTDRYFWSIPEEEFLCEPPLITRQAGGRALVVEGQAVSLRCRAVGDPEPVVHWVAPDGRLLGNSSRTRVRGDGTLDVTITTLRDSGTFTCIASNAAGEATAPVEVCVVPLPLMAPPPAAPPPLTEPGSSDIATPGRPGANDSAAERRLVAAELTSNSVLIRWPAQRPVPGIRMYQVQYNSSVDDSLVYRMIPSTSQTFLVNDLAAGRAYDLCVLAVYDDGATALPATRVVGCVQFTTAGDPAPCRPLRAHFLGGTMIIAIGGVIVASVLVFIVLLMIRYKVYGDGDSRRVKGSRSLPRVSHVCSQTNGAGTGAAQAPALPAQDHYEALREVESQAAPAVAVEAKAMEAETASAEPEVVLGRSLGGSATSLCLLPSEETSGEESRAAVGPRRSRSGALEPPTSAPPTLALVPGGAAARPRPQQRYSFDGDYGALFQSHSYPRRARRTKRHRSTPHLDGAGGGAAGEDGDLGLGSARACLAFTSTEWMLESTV
inactive: bafetinib -0.017 | dasatinib -0.129 | [1] 0.178 | [5] 0.011 | tipifarnib -0.026 | [2] -0.14 | [9] -0.166 | entinostat 0.133 | citarinostat -0.06 | [10] 0.036 | [11] 0.716

LOX (UniProt P28300)
active: bafetinib -0.734
inactive: nilotinib -0.183 | [6] 0.175 | [7] 0.12 | mubritinib -0.017 | [3] -0.086 | silmitasertib 0.187

IKZF1 (UniProt R9R4D9)
inactive: [4] -0.164 | dasatinib -0.17 | [1] -0.044 | tipifarnib -0.119 | vorinostat -0.181

MAP3K20 isoform 2 (UniProt Q9NYL2)
inactive: nilotinib 0.098 | [6] 0.014 | [7] -0.07 | tipifarnib 0.138 | mubritinib -0.134 | [2] 0.09 | [8] -0.041 | [3] 0.099 | entinostat 0.056 | silmitasertib 0.009 | [10] -0.008

MED29 (UniProt Q9NX70)
Sequence of UniProt Q9NX70 (Q9NX70 whole entry, looked up): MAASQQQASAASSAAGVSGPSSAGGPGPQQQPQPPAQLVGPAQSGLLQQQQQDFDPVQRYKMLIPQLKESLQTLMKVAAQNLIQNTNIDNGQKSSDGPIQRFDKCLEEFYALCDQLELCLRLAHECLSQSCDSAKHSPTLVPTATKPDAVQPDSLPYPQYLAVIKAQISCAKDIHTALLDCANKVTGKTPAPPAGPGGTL
inactive: nilotinib 0.017 | [6] 0.027 | dasatinib 0.226 | [7] -0.14 | tipifarnib 0.169 | mubritinib -0.136 | [8] 0.05 | [3] 0.029 | silmitasertib 0.133

IGFBP6 (UniProt P24592)
inactive: dasatinib -0.038 | [1] 0.152 | [5] 0.006 | [8] -0.079 | [9] -0.13

LSR (UniProt M0QZL9)
inactive: [2] -0.508 | [9] -0.095 | entinostat -0.406 | [10] -0.074

MAP4K2 (UniProt Q12851)
active: [2] 0.827
inactive: bafetinib -0.116 | nilotinib -0.187 | [6] 0.024 | [7] -0.13 | [1] -0.135 | tipifarnib -0.048 | entinostat 0.145 | citarinostat 0.116 | [11] -0.22

KIF1B isoform 3 (UniProt O60333)
Sequence of UniProt O60333 (O60333 whole entry, looked up): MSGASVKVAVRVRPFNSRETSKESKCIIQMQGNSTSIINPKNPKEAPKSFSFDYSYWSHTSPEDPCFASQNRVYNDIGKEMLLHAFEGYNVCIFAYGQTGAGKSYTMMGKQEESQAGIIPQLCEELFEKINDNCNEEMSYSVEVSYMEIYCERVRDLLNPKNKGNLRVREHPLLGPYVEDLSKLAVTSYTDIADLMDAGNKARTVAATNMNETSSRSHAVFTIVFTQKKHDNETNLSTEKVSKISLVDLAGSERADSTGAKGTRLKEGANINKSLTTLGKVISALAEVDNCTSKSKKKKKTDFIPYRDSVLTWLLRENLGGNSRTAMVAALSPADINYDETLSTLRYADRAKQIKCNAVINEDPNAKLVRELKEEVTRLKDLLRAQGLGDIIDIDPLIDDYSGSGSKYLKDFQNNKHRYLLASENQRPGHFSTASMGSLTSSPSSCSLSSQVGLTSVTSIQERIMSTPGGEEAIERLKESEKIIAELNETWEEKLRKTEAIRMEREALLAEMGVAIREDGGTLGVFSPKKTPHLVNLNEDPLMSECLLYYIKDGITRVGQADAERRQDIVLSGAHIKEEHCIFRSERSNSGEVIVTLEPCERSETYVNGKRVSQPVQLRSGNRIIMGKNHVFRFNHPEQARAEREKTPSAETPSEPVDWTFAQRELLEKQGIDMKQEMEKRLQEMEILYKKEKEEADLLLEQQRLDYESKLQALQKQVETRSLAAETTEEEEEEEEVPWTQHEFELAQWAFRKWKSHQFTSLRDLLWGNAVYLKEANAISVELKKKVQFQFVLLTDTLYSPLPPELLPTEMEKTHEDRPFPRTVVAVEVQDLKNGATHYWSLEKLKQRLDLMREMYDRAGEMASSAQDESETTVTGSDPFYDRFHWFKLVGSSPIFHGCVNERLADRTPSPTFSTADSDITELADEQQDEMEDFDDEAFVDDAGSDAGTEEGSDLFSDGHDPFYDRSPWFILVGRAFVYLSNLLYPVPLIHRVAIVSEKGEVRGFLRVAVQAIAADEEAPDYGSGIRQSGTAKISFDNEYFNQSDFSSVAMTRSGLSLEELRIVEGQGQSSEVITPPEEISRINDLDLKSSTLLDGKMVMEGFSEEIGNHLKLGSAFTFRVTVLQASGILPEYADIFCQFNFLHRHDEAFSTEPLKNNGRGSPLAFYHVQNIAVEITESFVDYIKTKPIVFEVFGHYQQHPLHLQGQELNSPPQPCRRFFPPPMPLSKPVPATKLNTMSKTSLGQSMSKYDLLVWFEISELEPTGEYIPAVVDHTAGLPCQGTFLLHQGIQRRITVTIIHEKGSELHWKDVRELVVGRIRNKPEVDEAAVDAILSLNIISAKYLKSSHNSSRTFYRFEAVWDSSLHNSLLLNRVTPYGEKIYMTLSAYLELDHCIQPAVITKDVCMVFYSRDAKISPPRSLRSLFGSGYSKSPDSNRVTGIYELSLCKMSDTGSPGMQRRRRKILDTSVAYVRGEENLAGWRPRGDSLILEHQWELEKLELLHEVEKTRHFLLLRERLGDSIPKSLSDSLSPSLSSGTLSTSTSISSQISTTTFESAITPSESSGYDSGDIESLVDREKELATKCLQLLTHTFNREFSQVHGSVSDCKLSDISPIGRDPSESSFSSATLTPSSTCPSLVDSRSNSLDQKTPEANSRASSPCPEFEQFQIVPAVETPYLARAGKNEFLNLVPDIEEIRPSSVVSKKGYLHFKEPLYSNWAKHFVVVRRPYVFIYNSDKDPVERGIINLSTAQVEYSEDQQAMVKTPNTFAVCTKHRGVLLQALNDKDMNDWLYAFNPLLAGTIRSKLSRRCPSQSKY
inactive: mubritinib 0.168 | [3] -0.073 | [9] -0.389 | citarinostat 0.043 | silmitasertib -0.057 | [11] -0.55

IPP (UniProt Q9Y573)
inactive: bafetinib -0.225 | [8] 0.047

MAPK7 (UniProt Q13164)
inactive: [4] 0.034 | [8] -0.25 | vorinostat -0.069 | [10] 0

MFSD12 isoform 3 (UniProt Q6NUT3)
inactive: [4] 0.047 | dasatinib -0.093 | [1] -0.124 | [2] 0.073 | [8] -0.159 | entinostat -0.067 | vorinostat 0.11 | citarinostat 0.1 | [11] -0.162

LIN52 (UniProt Q52LA3)
Sequence of UniProt Q52LA3 (Q52LA3 whole entry, looked up): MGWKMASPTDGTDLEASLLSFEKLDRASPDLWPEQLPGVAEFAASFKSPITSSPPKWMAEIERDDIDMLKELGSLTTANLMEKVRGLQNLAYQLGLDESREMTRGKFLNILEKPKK
inactive: dasatinib -0.049 | mubritinib -0.117 | [3] 0.294 | silmitasertib -0.045

MAP4 isoform 5 (UniProt P27816)
active: [10] 0.423
inactive: bafetinib -0.028 | nilotinib -0.181 | [6] 0.028 | [7] 0 | [5] -0.037 | tipifarnib 0.066 | mubritinib 0.027 | [2] 0.135 | [8] 0.087 | [3] 0.109 | entinostat 0.075 | citarinostat -0.121 | silmitasertib 0.012 | [11] 0.074

MAGED1 isoform 2 (UniProt Q9Y5V3)
inactive: nilotinib -0.035 | [6] -0.008 | dasatinib 0.057 | [7] -0.082 | [1] 0.111 | tipifarnib -0.104 | [2] 0.098 | [8] -0.029 | [9] -0.258 | entinostat 0 | [10] 0.262

MFAP3 (UniProt P55082)
inactive: bafetinib -0.385 | dasatinib -0.083 | [2] 0.043 | [8] -0.04 | [9] -0.09 | entinostat -0.052 | [10] -0.243

MED17 (UniProt Q9NVC6)
active: [8] -0.33
inactive: [4] -0.033 | nilotinib 0.069 | [6] 0.079 | dasatinib -0.152 | [7] -0.108 | [1] -0.033 | [5] -0.069 | tipifarnib 0.077 | mubritinib 0.015 | [2] 0.068 | [3] 0.049 | [9] -0.034 | entinostat -0.128 | vorinostat 0.045 | citarinostat 0.014 | silmitasertib 0.074 | [10] 0.112 | [11] 0.126

LEPROT (UniProt O15243)
inactive: [4] 0.03 | dasatinib 0.188 | [1] -0.193 | mubritinib 0.041 | [8] -0.161 | [3] -0.088 | vorinostat -0.142 | citarinostat 0.125 | silmitasertib 0.005 | [10] 0.261 | [11] -0.072

LUM (UniProt P51884)
inactive: nilotinib 0.449 | [6] 0.036 | dasatinib 0.002 | [7] 0.257 | [1] 0.177 | [5] -0.075 | tipifarnib 0.055 | [2] -0.067 | [8] -0.108 | [9] -0.002 | entinostat -0.033 | citarinostat -0.042 | [10] 0.185 | [11] 0.47

LRRFIP1 isoform 4 (UniProt Q32MZ4)
Sequence of UniProt Q32MZ4 (Q32MZ4 whole entry, looked up): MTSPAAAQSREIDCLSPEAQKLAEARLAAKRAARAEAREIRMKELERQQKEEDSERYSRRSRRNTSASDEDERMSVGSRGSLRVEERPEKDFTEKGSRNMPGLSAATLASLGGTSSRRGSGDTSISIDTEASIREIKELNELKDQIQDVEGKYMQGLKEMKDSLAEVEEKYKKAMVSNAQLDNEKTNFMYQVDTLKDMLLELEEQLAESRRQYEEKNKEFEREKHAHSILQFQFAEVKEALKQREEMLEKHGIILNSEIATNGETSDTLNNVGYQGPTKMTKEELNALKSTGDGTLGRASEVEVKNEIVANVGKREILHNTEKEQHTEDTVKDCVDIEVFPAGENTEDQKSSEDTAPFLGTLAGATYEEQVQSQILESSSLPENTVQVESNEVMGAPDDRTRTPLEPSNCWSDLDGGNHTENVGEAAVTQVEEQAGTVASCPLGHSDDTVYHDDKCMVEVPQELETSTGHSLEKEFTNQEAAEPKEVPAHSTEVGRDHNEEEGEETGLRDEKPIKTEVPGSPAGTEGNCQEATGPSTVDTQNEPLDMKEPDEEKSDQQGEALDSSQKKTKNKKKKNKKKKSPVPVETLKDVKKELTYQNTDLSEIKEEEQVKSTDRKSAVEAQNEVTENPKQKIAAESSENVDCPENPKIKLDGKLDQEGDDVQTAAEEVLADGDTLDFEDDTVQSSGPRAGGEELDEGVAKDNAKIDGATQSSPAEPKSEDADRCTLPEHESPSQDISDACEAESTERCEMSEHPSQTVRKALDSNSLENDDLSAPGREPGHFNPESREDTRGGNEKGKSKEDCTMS
inactive: [4] -0.046 | dasatinib -0.095 | [1] -0.226 | [8] 0.04 | vorinostat -0.062 | [10] -0.019

LRRCC1 (UniProt Q9C099)
inactive: dasatinib 0.017 | [5] 0.063 | [8] -0.041

MAML1 (UniProt Q92585)
inactive: [1] 0.087 | [5] -0.009 | [2] 0.08 | [9] 0.088 | entinostat -0.104 | [10] 0.025

LDLRAP1 (UniProt Q5SW96)
inactive: bafetinib -0.011 | [5] 0.14

IGFBP3 isoform 2 (UniProt P17936)
inactive: [4] 0.043 | dasatinib -0.001 | [1] 0.106 | tipifarnib -0.087 | [2] 0.042 | [8] -0.142 | [9] -0.043 | entinostat -0.02 | vorinostat 0.167 | [10] -0.047

KIF21A (UniProt H0YI78)
inactive: [5] 0.134

KIZ (UniProt Q2M2Z5)
inactive: [4] 0.268 | [1] -0.446 | [5] 0.196 | tipifarnib 0.217 | [8] -0.067 | vorinostat 0.137 | citarinostat -0.094 | [11] 0.045

KIF13A isoform 4 (UniProt Q9H1H9)
inactive: [1] 0.069 | [2] -0.034 | [8] -0.165 | entinostat 0.303

ITGA2B (UniProt P08514)
active: vorinostat -0.495
inactive: [4] 0.256 | nilotinib -0.04 | [6] -0.013 | dasatinib 0.012 | [7] -0.151 | [1] -0.122 | [5] -0.051 | tipifarnib 0.073 | [2] 0.085 | [8] -0.222 | [9] -0.009 | entinostat -0.009 | [10] 0.02

KMT5A (UniProt Q9NQR1)
inactive: [4] -0.218 | [2] 0.069 | entinostat -0.258 | vorinostat 0.096

MAP4K4 isoform 6 (UniProt O95819)
Sequence of UniProt O95819 (O95819 whole entry, looked up): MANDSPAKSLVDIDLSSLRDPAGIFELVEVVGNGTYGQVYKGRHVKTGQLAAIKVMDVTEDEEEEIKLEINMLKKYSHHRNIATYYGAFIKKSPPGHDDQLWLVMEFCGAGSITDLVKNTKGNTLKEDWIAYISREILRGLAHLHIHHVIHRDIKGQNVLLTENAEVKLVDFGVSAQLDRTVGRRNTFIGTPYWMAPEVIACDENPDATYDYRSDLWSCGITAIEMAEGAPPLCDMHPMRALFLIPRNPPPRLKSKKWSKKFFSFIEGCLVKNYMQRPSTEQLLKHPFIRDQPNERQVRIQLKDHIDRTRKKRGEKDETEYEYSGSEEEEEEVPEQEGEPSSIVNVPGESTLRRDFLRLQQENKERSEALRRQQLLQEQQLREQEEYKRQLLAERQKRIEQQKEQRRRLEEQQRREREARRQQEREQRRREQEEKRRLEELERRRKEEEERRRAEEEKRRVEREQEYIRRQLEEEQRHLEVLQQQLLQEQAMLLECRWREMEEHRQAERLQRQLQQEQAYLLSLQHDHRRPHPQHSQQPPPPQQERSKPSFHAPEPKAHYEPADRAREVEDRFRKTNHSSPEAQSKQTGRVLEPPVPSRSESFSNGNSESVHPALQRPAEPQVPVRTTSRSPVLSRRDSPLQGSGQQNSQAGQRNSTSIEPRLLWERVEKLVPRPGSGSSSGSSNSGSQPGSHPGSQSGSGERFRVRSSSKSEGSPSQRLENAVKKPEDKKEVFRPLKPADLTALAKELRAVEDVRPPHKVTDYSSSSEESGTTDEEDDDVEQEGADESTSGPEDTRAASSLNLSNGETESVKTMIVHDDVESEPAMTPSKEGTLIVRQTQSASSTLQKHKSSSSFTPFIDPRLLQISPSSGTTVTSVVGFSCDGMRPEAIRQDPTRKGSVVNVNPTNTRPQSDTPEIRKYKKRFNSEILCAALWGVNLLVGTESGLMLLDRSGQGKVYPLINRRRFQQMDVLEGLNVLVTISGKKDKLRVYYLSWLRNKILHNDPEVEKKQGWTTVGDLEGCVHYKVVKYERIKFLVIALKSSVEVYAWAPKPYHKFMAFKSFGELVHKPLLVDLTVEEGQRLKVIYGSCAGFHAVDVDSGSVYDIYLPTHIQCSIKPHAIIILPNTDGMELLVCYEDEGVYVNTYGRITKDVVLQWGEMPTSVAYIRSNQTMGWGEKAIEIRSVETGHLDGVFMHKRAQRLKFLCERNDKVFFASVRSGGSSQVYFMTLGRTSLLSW
inactive: nilotinib 0.047 | [6] -0.034 | dasatinib -0.001 | [7] 0.008 | [1] 0.1 | mubritinib 0.02 | [2] 0.332 | [3] 0.009 | [9] 0.228 | entinostat 0.237 | citarinostat 0.114 | silmitasertib -0.202 | [11] 0.143

MAP2K5 (UniProt Q13163)
inactive: dasatinib 0.063 | [1] 0.06 | [5] 0 | [8] -0.025

MAPRE3 isoform 2 (UniProt Q9UPY8)
inactive: nilotinib -0.539 | [6] -0.355 | [7] -0.118 | [1] -0.028 | tipifarnib 0.201 | [8] -0.033
